Data on nine compounds can be found in PubChem BioAssay AID2061318 (National Center for Advancing Translational Sciences (NCATS), 2025).

Inconclusive results are not listed. Activity calls are given as the source filed them. The call rests on the fitted dose curve; in most records, active means well fitted inhibition curve with a large enough effect; inconclusive means small, poorly fitted or top-dose-only effect; inactive means flat fitted curve, though single readings scatter.

The assay is described as follows: Identification of antibody-drug conjugate (ADC) payloads which are substrates of ATP-binding cassette drug efflux transporters: ABCB1-HEK293-MDR-19 cell line. Particulars: HEK293 ABCB1 (MDR-19) viability, CellTiter-Glo, 48 h. The source says: Antibody-drug conjugates (ADCs) feature an antibody recognizing a specific protein joined to a potent toxic payload. Numerous antibody-drug conjugates have received FDA approval; however, clinical resistance arises. Resistance mechanisms include decreased expression or mutation of the antibody target, impaired payload release, or increased expression of ATP-binding cassette (ABC) efflux transporters associated with multidrug resistance. We therefore sought to characterize the interaction of ABC multidrug transporters with ADC payloads. We performed a high-throughput screen with 27 common ADC payloads using cells lines expressing ABC transporters P-glycoprotein (P-gp, encoded by ABCB1) or ABCG2 (encoded by ABCG2). Confirmatory assays were also performed using cells transfected to express P-gp, ABCG2, or MRP1 (encoded by ABCC1). Several commonly used ADC payloads were substrates of P-gp, including calicheamicin gamma1, monomethyl auristatin E, DM1, and DM4. All the pyrrolobenzodiazepines tested - SJG136, SGD-1882, SG2057, and SG3199 - were substrates of P-gp, ABCG2, and MRP1. […] These findings highlight the risk of transporter-mediated resistance with certain ADC payloads and underscore the importance of selecting payloads that evade ABC transporter recognition in future ADC development.
HEK-293 cells were transfected with empty vector (pcDNA) or vector containing the human ABCB1 (MDR-19), ABCG2 (R-5), or ABCC1 gene (MRP1) and were maintained in EMEM with 2 mg/mL G418 added to maintain transporter expression. The HeLa derivative KB-3-1 and the P-gp overexpressing KB-8-5-11 subline were maintained in DMEM; KB-8-5-11 additionally received 100 ng/mL colchicine. H460 parental cells were obtained from the Division of Cancer Treatment and Diagnosis Tumor Repository, National Cancer Institute at Frederick, MD and were cultured in RPMI. The ABCG2 expressing subline H460 MX20 was generated by selecting H460 cells in 20 nM mitoxantrone. Media in all cases was supplemented with 10% FBS and 1% penicillin-streptomycin. We explored 27 common ADC payloads, in two orthogonal, paired cell line sets-a drug selected and transfected set for each transporter--to identify substrates of the ABC transporters P-gp and ABCG2. Compounds were sourced from Levena Biopharma (San Diego, CA), Selleck Chem (Houston, TX), ChemieTek (Indianapolis, IN), or Microsource Discovery Systems (Gaylordsville, CT). Screening was performed as previously described. Briefly, cells were plated at a density of 500 cells/well in 1536 well plates with compounds added using a 1536-head pin tool (Kalypsys, San Diego CA). Cells were incubated with cytotoxic drugs and processed with CellTiter Glo reagent (Promega, Madison, WI) to determine viability after 48 hours. P-gp substrates were identified by comparing compound activity between paired sets of low-expressing (sensitive) and over-expressing (resistant) cell lines.
(Cellular ATP, detected with luciferase, serves as a proxy for viable cell number.)
On to `CCN(C(C)=O)[C@H]1CO[C@@H](O[C@H]2[C@H](O[C@H]3C#C/C=C\C#C[C@]4(O)CC(=O)C(NC(=O)OC)=C3/C4=C\CSSSC)O[C@H](C)[C@@H](NO[C@H]3C[C@H](O)[C@H](SC(=O)c4c(C)c(I)c(O[C@@H]5O[C@@H](C)[C@H](O)[C@@H](OC)[C@H]5O)c(OC)c4OC)[C@@H](C)O3)[C@@H]2O)C[C@@H]1OC`, for which the Potency was 748 nM (active).

Consider `CCc1c2c(nc3ccc(O)cc13)-c1cc3c(c(=O)n1C2)COC(=O)[C@]3(O)CC`, for which the Potency was 11.8 nM (active). For `COc1cc2cc(c1Cl)N(C)C(=O)C[C@H](O)[C@]1(C)O[C@H]1[C@H](C)C1C[C@@](O)(NC(=O)O1)[C@H](OC)/C=C/C=C(\C)C2` the value was 2980 nM (active).

Turning to `CN(C)CCOc1ccc2[nH]c(C(=O)N3C[C@@H](CCl)c4c3cc(O)c3ccccc43)cc2c1`, the Potency is 0.4 nM (active). Consider `COC(=O)c1cc2c3c(cc(O)c2[nH]1)N(C(=O)c1cc2cc(OC)c(OC)c(OC)c2[nH]1)CC3CCl` (centres undefined), for which the Potency is 0.5 nM (active).

For the compound `COc1cccc2c1C(=O)c1c(O)c3c(c(O)c1C2=O)C[C@@](O)(C(=O)CO)C[C@@H]3O[C@H]1C[C@H]2[C@H](O[C@@H]3[C@@H](OC)OCCN32)[C@H](C)O1`, the Potency is 0.0941 nM (active).

In the case of `COc1cccc2c1C(=O)c1c(O)c3c(c(O)c1C2=O)C[C@@](O)(C(=O)CO)C[C@@H]3O[C@H]1C[C@H](N)[C@H](O)[C@H](C)O1`, the Potency is 748 nM (active).

On to `CC(C)(C)OC(=O)Nc1ccc2[nH]c(C(=O)N3C[C@@H](CCl)c4c3cc(O)c3ccccc43)cc2c1`, for which the Potency was 9.4 nM (active). Regarding `CCN[C@H]1CO[C@@H](O[C@H]2[C@H](O[C@H]3C#C/C=C\C#C[C@]4(O)CC(=O)C(NC(=O)OC)=C3/C4=C\CSSSC)O[C@H](C)[C@@H](NO[C@H]3C[C@H](O)[C@H](SC(=O)c4c(C)c(I)c(O[C@@H]5O[C@@H](C)[C@H](O)[C@@H](OC)[C@H]5O)c(OC)c4OC)[C@@H](C)O3)[C@@H]2O)C[C@@H]1OC`, the Potency was 14.9 nM (active).
